Several values for one entry are separate records, joined by “and”; a condition that tells them apart may be missing. Equal entries are not always repeated. Activity calls are given as the source filed them. Unless noted, no stated cut-off is given here; in the data, active means inhibition above about 80%; inactive means the rest.
Assays:
[1] = BT084 cell growth, single and combined drugs, ICGC_MB145, cisplatin and BGB IC40 combos (AID 1671461); details: BT084 medulloblastoma cells, drug combinations, stronger effect = higher value;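 further: cells exposed to drugs for 96 hours; 0% = vehicle DMSO and 100% = high DMSO full killing control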
[2] = RCMB18 cell growth, single agent and combined, cisplatin and BGB IC40 combos (AID 1671462); details: RCMB18 medulloblastoma cells, stronger effect = higher value;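 further: cells exposed to compound for four days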
[3] = CRL1545 cell growth, single agent and combined, cisplatin and BGB IC20 combos (AID 1671464); details: CRL1545 osteosarcoma cells, stronger effect = higher value;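 further: cells exposed to compound for 96 hours before readout; 0% = vehicle DMSO and 100% = high DMSO killing control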
[4] = viability loss with induced miR-34 in A549 – imaging, A549 dox-inducible miR-34, nuclei and caspase counts, primary screen (AID 1347080;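 active means compounds whose cell count with miR-34 switched on is under 0.7 times the count with it off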); details: A549 miR-34 inducible, Hoechst nuclei count, 48 h
[5] = growth inhibition, single agent or in combination, cell-based, chromothripsis tumors, cisplatin or BGB combos (AID 1671449); details: LFS_MB_P medulloblastoma cells;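 further: cells exposed for 96 hours; 0% = vehicle DMSO and 100% = killing by high DMSO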
[6] = growth inhibition, single agent and combos, cell-based, chromothripsis tumors, cisplatin or BGB combos (AID 1671450); details: HDN33 neuroblastoma cells, stronger effect = higher value;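 further: cells exposed to compound for four days; 0% = vehicle DMSO and 100% = cell killing by high DMSO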
[7] = growth inhibition, single agents and combos, ICB984, cell-based, cisplatin or BGB combos, synergistic combos for chromothripsis tumors (AID 1671451; call rule not given here;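 further: cells exposed for 96 hours before readout; 0% = vehicle DMSO and 100% = killing by high DMSO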); details: ICB984 medulloblastoma cells, drug combinations, stronger effect = higher value
[8] = growth inhibition, single agents and combos, LFS_MB_1R, cell-based, cisplatin or BGB combos, synergistic combos for chromothripsis tumors (AID 1671452); details: LFS_MB_1R medulloblastoma cells, stronger effect = higher value;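 further: cells exposed for 96 hours before readout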
[9] = growth inhibition, single agents and combos, HTB85, cell-based, BGB or cisplatin IC20 combos, synergistic combos for chromothripsis tumors (AID 1671453); details: HTB85 osteosarcoma cells, drug combinations, stronger effect = higher value;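 further: cells exposed for 96 hours before readout; 0% = vehicle DMSO and 100% = high DMSO killing control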
[10] = growth inhibition, single agents and combos, CRL2098, cell-based, BGB or cisplatin IC20 combos, synergistic combos for chromothripsis tumors (AID 1671454); details: CRL2098 osteosarcoma cells, drug combinations, stronger effect = higher value;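 further: cells exposed for 96 h before readout; 0% = vehicle DMSO and 100% = killing by high DMSO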
[11] = growth inhibition, single agents and combos, HD-MB03, cell-based, BGB or cisplatin IC20 combos, synergistic combos for chromothripsis tumors (AID 1671455; in the data active means inhibition above about 83%;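 further: 0% = vehicle DMSO and 100% = high DMSO as cytotoxic control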); details: HD-MB03 medulloblastoma cells, stronger effect = higher value
[12] = growth inhibition, single agents and combos, UWB1.289, cell-based, BGB or cisplatin combos, synergistic combos for chromothripsis tumors (AID 1671456); details: UWB1.289 ovarian carcinoma cells, stronger effect = higher value;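 further: cells exposed to compound for four days; 0% = vehicle DMSO and 100% = killing by high DMSO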
[13] = growth inhibition, single agents and combos, LFS_MB_2R, cell-based, cisplatin combos, synergistic combos for chromothripsis tumors (AID 1671457); details: LFS_MB_2R medulloblastoma cells, stronger effect = higher value;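 further: cells exposed to compound for four days before readout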
[14] = growth inhibition, MDA-MB-436, cell-based, BGB or cisplatin combos, synergistic combos for chromothripsis tumors (AID 1671458; call rule not given here;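 further: cells exposed for 96 hours; 0% = vehicle DMSO and 100% = killing by high DMSO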); details: MDA-MB-436 breast carcinoma growth inhibition, drug combinations, stronger effect = higher value
[15] = UWB1.289_BRCA1 ovarian cancer growth, cell-based, BGB or cisplatin combinations (AID 1671459); details: UWB1.289 BRCA1 ovarian carcinoma, drug combinations, stronger effect = higher value
[16] = drug combination toxicity in non-malignant astrocytes – cell-based, BGB or cisplatin IC20 combos, cytotoxicity control for chromothriptic childhood tumor combination screen (AID 1671460); details: Human astrocytes, viability inhibition, drug combinations, at 0.5 µM, stronger effect = higher value;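 further: cells exposed to compounds for 96 hours before viability readout; 0% = vehicle and 100% = killing control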
[17] = measured here: BGB IC40 combination 0.05 uM, at 0.05 µM
[18] = measured here: BGB IC40 combination, at 0.05 µM
[19] = measured here: combination with cisplatin, at 0.5 µM
[20] = measured here: with BGB IC20 combination, at 0.5 µM
[21] = measured here: with cisplatin IC20 combination, at 0.5 µM
[22] = measured here: combination with BGB IC40, at 0.05 µM
[23] = measured here: combination with cisplatin, at 5 µM

## COc1c(N2CC3CCCNC3C2)c(F)cc2c(=O)c(C(=O)O)cn(C3CC3)c12 (stereo not given)
[1]; cisplatin combination, at 5 µM
  inhibition: -18.8% and -23%
[1]; [17]
  inhibition: -35.2% and -12.7%
[1]; single agent, at 5 µM
  inhibition: -4.05% and -7.99%
[2]; at 0.5 µM
  inhibition: -5.76% (inactive) and -15.1% (inactive)
[2]; cisplatin combo, at 5 µM
  inhibition: -131% and -3.44%
[2]; [18]
  inhibition: 9.3% and -24.7%
[2]; [19]
  inhibition: -0.114% and -16.6%
[2]; single agent, at 5 µM
  inhibition: -15% and -12.8%
[3]; at 0.5 µM
  inhibition: 10.4% (inactive) and -25.5% (inactive)
[3]; [20]
  inhibition: 13% and -1.64%
[3]; [21]
  inhibition: 7.59% and -37.4%
[3]; single agent, at 0.05 µM
  inhibition: -39.6% and 17%
[3]; single agent, at 5 µM
  inhibition: -7.8% and 21.6%

## Nc1ccccc1NC(=O)CCCCCCC(=O)Nc1ccccc1
[4]; stronger effect = lower value, cell number ratio, induced over uninduced
  fold change: 1.01 (inactive)
[4]; measured here: relative caspase fold change +Dox/-Dox
  fold change: 0.802
[4]; measured here: total cells with miR-34 induction, stronger effect = lower value
  cell count: 5630
[4]; measured here: total cells without miR-34 induction
  cell count: 5580
[5]; at 0.5 µM, stronger effect = higher value
  inhibition: -12.9% (inactive) and -25.1% (inactive)
[5]; measured here: combination with BGB IC20, at 0.005 µM
  inhibition: -23.2% and 0.813%
[5]; measured here: combination with BGB IC40, at 0.005 µM
  inhibition: 83.8% and -29.2%
[5]; [22]
  inhibition: -12.1% and -1.18%
[5]; measured here: combination with cisplatin, at 0.5 µM, stronger effect = higher value
  inhibition: -8.88% and -35.8%
[5]; measured here: combination with cisplatin, at 5 µM, stronger effect = higher value
  inhibition: 46.8% and 54.9%
[6]; BGB combo, at 5 µM
  inhibition: 20.6% and 28.7%
[6]; at 0.5 µM
  inhibition: 5.22% (inactive) and 5.82% (inactive)
[6]; cisplatin combo, at 5 µM
  inhibition: 39.9% and 36.6%
[6]; [20]
  inhibition: 3.82% and 0.196%
[6]; [21]
  inhibition: 11.3% and -1.37%
[6]; single agent, at 5 µM
  inhibition: 23.6% and 28%
[7]; BGB IC20 combo, at 0.005 µM
  inhibition: -17.1% and -28%
[7]; BGB IC40 combo, at 0.005 µM
  inhibition: -32.5% and -14.2%
[7]; BGB IC40 combo, at 0.05 µM
  inhibition: -14.5% and 9.77%
[7]; at 0.5 µM
  inhibition: -15.5% (inactive) and -30% (inactive)
[7]; cisplatin combo, at 0.05 µM
  inhibition: -20.4% and 6.2%
[7]; cisplatin combo, at 0.5 µM
  inhibition: -17.3% and -48.3%
[7]; cisplatin combo, at 5 µM
  inhibition: -18.3% and -14.7%
[7]; measured here: 5 uM single agent, at 5 µM
  inhibition: -14.3% and -5.49%
[8]; at 0.5 µM
  inhibition: -20.2% (inactive) and -14.9% (inactive)
[8]; [22]
  inhibition: -18.8% and -20.1%
[8]; [19]
  inhibition: -21.4% and -9.37%
[8]; [23]
  inhibition: 34.7% and 36.3%
[9]; at 0.5 µM
  inhibition: 1.45% (inactive) and -7.23% (inactive)
[9]; measured here: with BGB IC20, at 0.5 µM
  inhibition: 2.99% and -6.61%
[9]; measured here: with BGB IC20, at 5 µM
  inhibition: 19.2% and 7.94%
[9]; measured here: with cisplatin IC20, at 0.5 µM
  inhibition: -1.97% and -10.6%
[9]; measured here: with cisplatin IC20, at 5 µM
  inhibition: 29.1% and 24.4%
[9]; single agent, at 5 µM
  inhibition: 11.1% and 13.2%
[10]; at 0.5 µM
  inhibition: -31.9% (inactive) and -38.7% (inactive)
[10]; measured here: combination with BGB at IC20, at 0.5 µM
  inhibition: -43.5% and -26.6%
[10]; measured here: combination with cisplatin at IC20, at 0.5 µM
  inhibition: -10.1% and -25.3%
[11]; at 0.5 µM
  inhibition: -7.05% (inactive) and -2.46% (inactive)
[11]; measured here: combo with BGB at IC20, at 0.5 µM
  inhibition: -17.3% and -8.59%
[11]; measured here: combo with cisplatin at IC20, at 0.5 µM
  inhibition: -8.12% and 7.03%
[12]; at 0.5 µM
  inhibition: -2.22% (inactive) and -4.15% (inactive)
[12]; measured here: inhibition with BGB combination, at 0.05 µM
  inhibition: -17% and -12.6%
[12]; measured here: inhibition with cisplatin combination, at 0.05 µM
  inhibition: -16.5% and -4.91%
[13]; at 0.5 µM
  inhibition: -23.5% (inactive) and -15.8% (inactive)
[13]; [19]
  inhibition: -37.7% and -10.7%
[13]; [23]
  inhibition: 7.67% and 25.4%
[14]; at 0.5 µM
  inhibition: -14.6% (inactive) and -1.03% (inactive)
[14]; measured here: BGB combination, at 0.5 µM
  inhibition: -7.46% and 0.27%
[14]; measured here: BGB combination, at 5 µM
  inhibition: 5.07% and 2.02%
[14]; measured here: cisplatin combination, at 0.5 µM
  inhibition: -38.4% and 3.8%
[14]; measured here: cisplatin combination, at 5 µM
  inhibition: -8.44% and 23.3%
[15]; BGB combination, concentration series, at 5 µM
  inhibition: 0.199% and 30.8%
[15]; at 0.5 µM
  inhibition: -7.51% (inactive) and -1.85% (inactive)
[15]; cisplatin combination, concentration series, at 5 µM
  inhibition: 21% and 30.8%
[16]
  inhibition: 4.47% (inactive) and 4% (inactive)
[16]; measured here: combo with BGB IC20
  inhibition: 8.04% and 0.536%
[16]; measured here: combo with cisplatin IC20
  inhibition: -1.54% and 9.6%
[1]; at 0.5 µM
  inhibition: 4.38% (inactive) and 12.8% (inactive)
[1]; cisplatin combination, at 0.5 µM
  inhibition: -7.78% and 20.7%
[1]; cisplatin combination, at 5 µM
  inhibition: -10.7% and 73.5%
[1]; [17]
  inhibition: 4.05% and -2.15%
[1]; single agent, at 5 µM
  inhibition: 24.6% and 32.9%
[2]; at 0.5 µM
  inhibition: 7.96% (inactive) and 7.04% (inactive)
[2]; cisplatin combo, at 5 µM
  inhibition: 43.6% and 67.7%
[2]; [18]
  inhibition: -7.17% and -10.2%
[2]; [19]
  inhibition: 5.88% and 41.6%
[2]; single agent, at 5 µM
  inhibition: 30.6% and 7.16%
[3]; at 0.5 µM
  inhibition: 12.1% (inactive) and 5.27% (inactive)
[3]; [20]
  inhibition: -6.11% and -18%
[3]; [21]
  inhibition: 19.9% and 16.9%
[3]; single agent, at 0.05 µM
  inhibition: 13.3% and -6.35%
[3]; single agent, at 5 µM
  inhibition: 14.5% and 19.2%
